Source: PubChem
Rango complex inh: Rango-importin beta binding inhibition. Q14974. Rango CFP/YFP FRET sensor + importin beta, 45 min. Potency, µM (top dose mostly 92.2 µM), for the others: top-dose inhibition of complex formation. hit rate 0.031% among 340,000. AID 540263; calls by dose curve;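 note: 0% = DMSO wells and 100% = buffer wells lacking importin beta; nearly all actives have a fitted effect of over 15% in size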
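FRET biosensor Rango (snurportin 1 IBB between N-terminal EYFP and C-terminal Cerulean), 50 nM in PBS/1 mM DTT/0.02% Tween-20/0.1% BSA, preincubated 5 min RT with compound; 0.125 microM importin beta added, 45 min RT, CFP/YFP FRET ratio read.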
A549 tox-1: counter-screen for Nrf2 inhibitors: cytotoxicity in A549 cells | A549 ARE-Fluc cells, CellTiter-Fluor viability, 18-24 h | hit rate 0.16% among 390,000 | Potency, µM (top dose mostly 46 µM), for the others: at the highest dose activity change, negative = cytotoxicity, most hits filed as inhibitors; note: % is set by controls: 0 for no effect and ±100 for the full control effect
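Cytotoxicity counterscreen: CellTiter-Fluor fluorescence was measured in A549 ARE_Fluc cells after 18-24 h of compound exposure in a concentration series. The subsequent BugLite luminescent read reports ARE-luciferase activity.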
Rango release inh: inhibition of RanGTP-driven Rango-importin beta dissociation; Potency, µM (doses to about 46.1 µM), without a hit: at the highest dose activity change, negative = inhibition; Biochemical FRET Rango-importin beta, RanGTP-induced dissociation; AID 540253; hit rate 0.071% among 340,000; O95149+P62826; calls by dose curve; note: % of control where 0% means no effect; nearly all actives have a fitted effect of over 45% in size
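Rango/importin beta premix (0.1/0.25 uM final), PBS + 1 mM DTT + 0.02% Tween-20 + 0.1% BSA; cpd 5 min RT; FRET pre-read; + RanGTP-RCC1 (0.6 uM Ran, 2 mM GTP, 0.2 uM RCC1); 45 min RT; FRET post-read, ex 430, em 486/530 nm.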
Nrf2 ARE act: Nrf2 pathway activation; Potency, µM (top dose mostly 46.1 µM), for the others: at the top dose activation, usual class: activators; AREc32 ARE-luciferase reporter (MCF7-derived line), luminescence, 24 h; hit rate 0.31% among 410,000; AID 624171; note: % of control where 0% means no effect; nearly all actives have a fitted effect of over 65% in size
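Nrf2 activation is followed as ARE-luciferase induction in the AREc32 line after one day of compound treatment; luminescence is read with Steady-Glo.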
Nrf2 block: blocks Nrf2 signaling; Potency, µM (doses to about 46 µM), for the others: at the highest dose activity change, negative = inhibition, actives largely listed as inhibitors; A549 ARE-Fluc reporter, luciferase luminescence, 18-24 h; hit rate 2.1% among 360,000; AID 504444; note: % is set by controls: 0 for no effect and ±100 for the full control effect; nearly all actives have a fitted effect of over 60% in size
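A549 ARE_Fluc cells (5000/well, 5% FBS OPTI-MEM) pre-incubated 2 h, then treated with compounds 18-24 h at 37C/5% CO2 in concentration-response. CellTiter-Fluor viability read first; BugLite luciferase luminescence after 15 min at room temperature gives Nrf2 activity.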
FLuc counter 3: blocks purified firefly luciferase in Nrf2 counterscreen | shares compounds with Nrf2 block | purified firefly luciferase, luminescence inhibition | Potency, µM (highest dose often 57.5 µM), for the others: at the highest dose activity change, negative = inhibition, hits mostly inhibitors | hit rate 4% among 1,400; note: % is set by controls: 0 for no effect and ±100 for the full control effect; nearly all actives have a fitted effect of over 65% in size
Target sequence (P08659 whole entry, looked up): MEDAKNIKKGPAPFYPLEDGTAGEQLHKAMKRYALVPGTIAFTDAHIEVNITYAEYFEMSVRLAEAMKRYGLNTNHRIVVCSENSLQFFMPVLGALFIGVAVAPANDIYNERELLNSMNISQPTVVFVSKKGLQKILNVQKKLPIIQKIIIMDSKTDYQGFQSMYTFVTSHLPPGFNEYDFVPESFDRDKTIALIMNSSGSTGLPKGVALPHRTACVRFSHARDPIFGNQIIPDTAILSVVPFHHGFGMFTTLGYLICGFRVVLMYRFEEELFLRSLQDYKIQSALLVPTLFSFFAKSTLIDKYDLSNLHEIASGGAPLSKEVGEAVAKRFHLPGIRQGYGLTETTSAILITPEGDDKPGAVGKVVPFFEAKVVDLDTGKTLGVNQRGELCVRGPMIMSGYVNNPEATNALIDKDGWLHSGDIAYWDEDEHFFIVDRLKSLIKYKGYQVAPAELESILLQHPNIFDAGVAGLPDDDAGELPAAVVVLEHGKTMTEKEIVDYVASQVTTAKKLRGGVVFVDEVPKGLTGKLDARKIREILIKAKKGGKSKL
A549 tox-2: counter-screen for Nrf2 inhibitors: cytotoxicity in A549 ARE cells; shares compounds with Nrf2 block; A549 ARE-Fluc cells, cytotoxicity counterscreen; Potency, µM (doses to about 46.1 µM), inactives show top-dose activity change, negative = cytotoxicity, most hits filed as inhibitors; hit rate 2% among 1,400;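 note: cells exposed to compounds for 18 to 24 hours; % is set by controls: 0 for no effect and ±100 for the full control effect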
ARE-Fluc inh: confirmation of Nrf2 inhibitors in A549 ARE reporter cells | shares compounds with Nrf2 block | A549 ARE-firefly luciferase reporter, luminescence | Potency, µM (highest dose often 46.1 µM), inactives show top-dose activity change, negative = inhibition, usual class: inhibitors | hit rate 74% among 1,400 | AID 720524; note: % is set by controls: 0 for no effect and ±100 for the full control effect; nearly all actives have a fitted effect of over 65% in size
Numbers without * were called inactive; u = inconclusive; x = no result given; [ ] = another dose, or the depositor's remark. Most compounds without a hit are left out; they make up all but 2.3% or so of the library. Unless noted, calls come from the whole dose curve; as a rule, active = well fitted curve in the direction sought with a large enough effect; inconclusive = small, poorly fitted or top-dose-only effect, or another doubt; inactive = no such curve, though single readings can be large; an effect the other way counts as inactive or inconclusive. Potency is the fitted concentration of half-maximal effect.

SMILES	Rango complex inh	A549 tox-1	Rango release inh	Nrf2 ARE act	Nrf2 block	FLuc counter 3	A549 tox-2	ARE-Fluc inh
CCNC(COC(=O)c1ccc([N+](=O)[O-])cc1)C1CCCCC1 (centres undefined)	-2%	3%	2%	-1%	7%	x	x	x
CSc1nc(Cl)c(Cc2ccc(OC(C)C)cc2)c(N(C)C)n1	1%	14%	2%	2%	u	x	x	x
C[n+]1ccccc1COc1ccc(C(C)(C)C)cc1	0%	u	14%	0%	2.3µM*	-9%	-11%	5.2µM*
CC(C)(C)c1cc(C(=O)Nc2cccnc2)cc(C(=O)Nc2cccnc2)c1	2%	-20%	-9%	0%	9.2µM*	-5%	-5%	u
CCOc1ccc(Nc2ccnc3cc(Cl)ccc23)cc1	-1%	-3%	22%	0%	13%	x	x	x
COc1cc([N+](=O)[O-])cc(/C=N/NC(=O)c2ccc(NC(=O)c3ccc(C)cc3)cc2)c1O	1%	u	-5%	0%	4.6µM*	-16%	u	6.5µM*
COc1cccc(-c2cc(C(=O)Nc3cc(C)n(Cc4ccc(Cl)cc4)n3)no2)c1	4%	u	-9%	0%	u	-4%	-9%	7.3µM*
CNc1cnn(-c2ccccc2)c(=O)c1Cl	-4%	-1%	16%	2%	24%	x	x	x
CC1CCCCC1NC(=O)Cn1cc([N+](=O)[O-])ccc1=O (centres undefined)	-1%	-3%	12%	-1%	1%	x	x	x
CN(C)c1ccc(/C=C/C(=O)c2ccc(O)cc2)cc1	u	4%	u	17%	5.2µM*	0.21µM*	1%	2.3µM*
CCc1nc(N)nc(N)c1-c1ccc(N(C)Cc2ccccc2)c([N+](=O)[O-])c1	5%	-13%	0%	0%	1.3µM*	-2%	-15%	1.2µM*
O=C(NN=C(c1ccccc1)c1ccccn1)c1ccccc1	-1%	u	-20%	u	5.2µM*	-25%	6.5µM*	x
Cc1cc(N(C)C)cc(C)c1/C=C/c1ccnc2ccccc12	x	x	x	x	x	u	u	9.2µM*
CCCCc1cc(=O)oc2cc(OCC(=O)NCc3ccccn3)ccc12	u	2%	u	0%	10%	x	x	x
COc1ccc(C(=O)NC(=S)NNC(=O)c2cnccn2)cc1	-2%	u	4%	0%	u	u	-27%	5.8µM*
COc1cc2[nH]c3c(N4CCN(c5ccc(Cl)cc5)CC4)ncnc3c2cc1OC	0%	2%[1.84 µM]	-2%	0%	u	x	x	x
COc1cc(/C=C2\SC(=S)N(CCC(=O)NC3CCCC3)C2=O)cc(OC)c1OC	3%	-15%	-16%	2%	u	x	x	x
O=C(Nc1ccncc1)c1cccc(S(=O)(=O)N2CCc3ccccc32)c1	1%	-20%	18%	3%	8.2µM*	0%	-12%	7.3µM*
CCOC(=O)c1ccc(N2C(=O)c3[nH]nc(-c4ccc(OC)cc4)c3C2c2ccccc2Cl)cc1 (centres undefined)	x	0%	x	-1%	9%	x	x	x
Cc1c(N)cc[n+](CC(=O)c2ccccc2)c1C	1%	-17%	2%	-1%	4.1µM*	0%	-9%	15µM*
C[n+]1ccc(/C=C/c2c[nH]c3ccc(F)cc23)cc1	u	u	u	2%	1.2µM*	1%	u	1.8µM*
Nc1cccc2c1C(=O)N(CC(=O)NC13CC4CC(CC(C4)C1)C3)C2=O	u	u	u	-1%	-12%	x	x	x
CC(=O)C1CCC2C3CCC4=CC(=O)CCC4(C)C3(F)C(O)CC12C (centres undefined)	0%	-3%	-2%	0%	0.92µM*	2%	-1%	2.1µM*
Cc1cccc(OCC(=O)Nc2nonc2-c2ccc(Br)cc2)c1C	x	5%	x	0%	1%	x	x	x
CC(C)c1ccc(C2N=C(N)Nc3nc4ccccc4n32)cc1 (centres undefined)	x	-1%	x	4%	15%	x	x	x
SMILES	Rango complex inh	A549 tox-1	Rango release inh	Nrf2 ARE act	Nrf2 block	FLuc counter 3	A549 tox-2	ARE-Fluc inh
CC1=CC(=O)C2=C(C)CC[C@@H]3[C@H](OC(=O)[C@H]3C)[C@@H]12	-2%	-3%	0%	0%	6.5µM*	6%	-8%	6.5µM*
COc1ccc(CC(=O)Nc2cccc(S(=O)(=O)N3CCCCCC3)c2)cc1OC	0%	u	0%	2%	1.8µM*	-3%	-22%	4.1µM*
Cc1ccc(-n2c(-c3ccc(Cl)cc3)c[n+]3c2CCC3)cc1	1%	-15%	1%	0%	3.7µM*	3%	-2%	-36%
Cc1cc(C2=NNC(=NC3CC3)SC2)c(C)n1-c1ccccc1F	5%	-4%	2%	-3%	0.92µM*	3%	-10%	x
CCN(CC)c1ccc(Nc2nc(N3CCOCC3)c3ccccc3n2)cc1	0%	u	-3%	3%	6.5µM*	u	-11%	12µM*
Cc1cc(CNC(=O)COc2ccccc2F)c2ccccc2n1	2%	-19%	-12%	2%	u	x	x	x
CCOC(=O)c1ccc(-c2c(-c3ccccc3OC)sc3ccc(OC)cc23)cc1F	-5%	13%	2%	u	5%	x	x	x
CC12CCC(=O)C=C1CCC1C3CC(O)C(O)(C(=O)CO)C3(C)CC(O)C12F (centres undefined)	6%	-1%	9%	2%	0.1µM*	4%	-9%	0.052µM*
COc1ccc(C(CNC(=O)C2COc3ccccc3O2)N2CCCC2)cc1 (centres undefined)	4%	-1%	26%	0%	4%	x	x	x
COc1cccc(Nc2cc(N3CCOCC3)c3nonc3c2[N+](=O)[O-])c1	2%	-17%	-9%	0%	-12%	x	x	x
